Test [1] is described as follows: P-glycoprotein substrates identified in KB-3-1 adenocarcinoma cell line, qHTS therapeutic library screen (AID 1346986). Note: nearly all actives have a fitted effect of over 60% in size.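 Note: potency is the fitted concentration of half-maximal effect; potency is for cytotoxicity meaning loss of cell viability.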 Put shortly:
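Resistance attributable to P-gp was assessed by comparing AC50 in KB-8-5-11 with parental KB-3-1 and by tariquidar reversal. Cells were exposed 72 h and viability read by CellTiter-Glo.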

A short description of test [2]: P-glycoprotein substrates identified in KB-8-5-11 adenocarcinoma cell line, qHTS therapeutic library screen (AID 1346987). Note: nearly all actives have a fitted effect of over 65% in size. Note: potency is the fitted concentration of half-maximal effect. Put shortly:
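Steps: plate 500 KB-8-5-11 cells/well in DMEM + 10% FCS (colchicine removed); pin compounds in dose-response; incubate 72 h, 37 degree C, 5% CO2; add CellTiter-Glo, 5 min; read luminescence.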

The target in test [3] is Voltage-gated inwardly rectifying potassium channel KCNH2 (Homo sapiens) (UniProt Q12809). Put plainly: qHTS Assay for Small Molecule Inhibitors of the Human hERG Channel Activity (AID 588834).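 Note: top concentration of the series differs between compounds; % is set by controls: 0 for no effect and ±100 for the full control effect; lower thallium flux fluorescence means stronger hERG block; nearly all actives have a fitted effect of over 50% in size.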 Put shortly: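 Measured: FluxOR fluorescence after thallium stimulation in U2OS cells transduced with hERG by baculovirus. Compounds pre-incubated around 10 min; medium Opti-MEM with 2% FCS. AC50 from Hill equation.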
Chain of Voltage-gated inwardly rectifying potassium channel KCNH2 (Homo sapiens) (Q12809 whole entry, looked up): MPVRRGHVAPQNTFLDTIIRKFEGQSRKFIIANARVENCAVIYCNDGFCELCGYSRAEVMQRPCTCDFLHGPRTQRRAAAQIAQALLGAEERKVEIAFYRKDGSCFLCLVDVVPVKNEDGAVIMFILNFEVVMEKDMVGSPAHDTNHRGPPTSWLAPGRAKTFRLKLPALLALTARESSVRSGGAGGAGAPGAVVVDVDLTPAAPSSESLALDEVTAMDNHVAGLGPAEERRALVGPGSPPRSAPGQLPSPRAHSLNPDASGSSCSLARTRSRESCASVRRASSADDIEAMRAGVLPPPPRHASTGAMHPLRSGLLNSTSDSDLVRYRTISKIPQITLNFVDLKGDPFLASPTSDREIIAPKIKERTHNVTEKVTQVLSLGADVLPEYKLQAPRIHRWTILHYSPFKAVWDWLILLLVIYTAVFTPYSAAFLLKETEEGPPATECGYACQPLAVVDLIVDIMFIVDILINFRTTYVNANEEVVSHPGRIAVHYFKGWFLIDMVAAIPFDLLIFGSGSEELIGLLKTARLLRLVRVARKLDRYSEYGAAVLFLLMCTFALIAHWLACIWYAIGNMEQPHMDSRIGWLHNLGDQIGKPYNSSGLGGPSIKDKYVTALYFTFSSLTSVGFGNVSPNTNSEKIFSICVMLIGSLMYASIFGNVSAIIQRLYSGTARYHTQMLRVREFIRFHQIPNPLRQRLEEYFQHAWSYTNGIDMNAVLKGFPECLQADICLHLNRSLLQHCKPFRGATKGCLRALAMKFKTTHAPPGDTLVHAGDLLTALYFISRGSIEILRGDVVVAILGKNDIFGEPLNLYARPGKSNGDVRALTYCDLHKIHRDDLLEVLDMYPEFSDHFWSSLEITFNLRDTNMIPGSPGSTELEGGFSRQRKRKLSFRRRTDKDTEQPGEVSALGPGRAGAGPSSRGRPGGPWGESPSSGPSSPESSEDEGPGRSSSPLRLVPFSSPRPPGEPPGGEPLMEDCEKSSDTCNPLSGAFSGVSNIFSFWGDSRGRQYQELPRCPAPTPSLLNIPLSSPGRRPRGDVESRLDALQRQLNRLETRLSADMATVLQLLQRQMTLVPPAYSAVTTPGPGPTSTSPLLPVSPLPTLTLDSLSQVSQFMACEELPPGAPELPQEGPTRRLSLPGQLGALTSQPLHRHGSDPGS

Another test has as its system astro. The experiment in a line: Drug repurposing screens with cells derived from glioblastoma tumor samples (AID 1345199). Note: potency is the fitted concentration of half-maximal effect; nearly all actives have a fitted effect of over 40% in size. The following applies: viability, ATP luminescence, 48 h; series mostly up to 45.9 µM. Put shortly:
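Four patient lines of CD133+ GBM neurospheres were screened at several concentrations; hits were retested in those lines plus three slower-growing GBM lines, using 48-hour treatment and ATP-based viability.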

Test [4] addresses Cytochrome P450 3A4 (Homo sapiens) (UniProt P08684). Put plainly: qHTS Assay for Activators of Cytochrome P450 3A4 (AID 885). Note: nearly all actives have a fitted effect of over 65% in size. Put shortly:
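20nM CYP3A4 + 25uM Luciferin-PPXE (=KM), 200mM KPO4; cpd 10 min RT; NADPH regen, 60 min RT; stop w/ detection buffer, 20 min; luminescence. Normalized to 57 uM ketoconazole.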

Test [5] concerns Zika virus NS2B-NS3 protease. The experiment in a line: Primary screen GU AMC qHTS for Zika virus inhibitors (AID 1347154).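 Note: 0% = no-inhibitor control and -100% = no-enzyme control; nearly all actives have a fitted effect of over 70% in size.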 Put shortly: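 Unlinked Zika NS2B hydrophilic domain/NS3 protease domain noncovalent complex (25 nM final) in 10 mM Tris-HCl pH 8.0, 0.01% Tween 20, with AMC peptide substrate. Fluorescence (ex 340, em 450 nm) change over 15 min, room temperature; percent inhibition fitted to 4-parameter Hill equation.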

A short description of test [6]: Primary qHTS for small molecule stabilizers of the endoplasmic reticulum resident proteome: Secreted ER Calcium Modulated Protein (SERCaMP) assay (AID 1508630). Note: % is set by controls: 0 for no effect and ±100 for the full control effect. Put shortly: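 GLuc-SERCaMP-expressing SH-SY5Y cells, pretreated 16 h with compound, are challenged with thapsigargin to empty ER calcium stores; after 4 h, coelenterazine is added directly to the medium and luminescence is imaged.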

Test [7] has as its target N-terminal Xaa-Pro-Lys N-methyltransferase 1 (Homo sapiens) (UniProt Q9BV86). Put plainly: Confirmatory qHTS for Inhibitors of N-terminal methyltransferase 1 (NTMT1): MTaseGlo Assay (AID 1645874). Note: potency is the fitted concentration of half-maximal effect; nearly all actives have a fitted effect of over 65% in size. Put shortly: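 Luminescent MTase-Glo read-out of SAH. 125 nM NTMT1, 100 uM SAM, 1 uM SPKRIA substrate, 30 min RT reaction after 15 min compound preincubation. Normalized to no-enzyme and DMSO controls; Hill fit.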

A short description of test [8]: Primary qHTS for inhibitors of nuclear receptor binding SET domain protein 2 (NSD2) in an isogenic RCH-ACV NSD2 p.E1099K mutant (9B) (AID 1645876). Note: potency is the fitted concentration of half-maximal effect; nearly all actives have a fitted effect of over 70% in size.
Test [9] is described as follows: Primary qHTS for inhibitors of nuclear receptor binding SET domain protein 2 (NSD2) in an RCH-ACV wild type WT cells (2C) (AID 1645877). Note: potency is the fitted concentration of half-maximal effect; nearly all actives have a fitted effect of over 70% in size.
The nature of test [10]: qHTS to identify inhibitors of the type 1 interferon - major histocompatibility complex class I in skeletal muscle: primary screen against the NCATS Mechanism Interrogation Plate v5.0 (MIPE) Libary (AID 1347411).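 For activity change, negative = inhibition: plate controls were vehicle for no effect and reference inhibitor for full effect.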 Note: nearly all actives have a fitted effect of over 65% in size. Note: potency is the fitted concentration of half-maximal effect. Put shortly:
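Luminescence from HiBiT-tagged endogenous HLA-B*08:01 served as the MHC class I read-out. CRISPR-engineered C25cl48 human myoblasts received 4.0 ng/ml IFN-beta plus compound for 24 hrs, with an 11-point, 1:3 series topping at 46 uM final.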

The target in test [11] is Glutathione peroxidase 1 (Homo sapiens) (UniProt P07203). The experiment in a line: Primary qHTS Assay for Inhibitors of Recombinant Selenoprotein Glutathione Peroxidase 1 (GPX1) (AID 1845191). Note: nearly all actives have a fitted effect of over 65% in size. Put shortly:
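Recombinant GPX1 (10 nM final) was preincubated with compound for 30 min at room temperature, then reacted with 1 mM GSH, 0.5 mM CHP, 0.5 mM NADPH and 100 nM glutathione reductase; NADPH fluorescence (340/450 nm) was read at 0 and 15 min.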

Test [12] deals with Phospholipid hydroperoxide glutathione peroxidase GPX4 (Homo sapiens) (UniProt P36969). Put plainly: Primary qHTS Assay for Inhibitors of Recombinant Selenoprotein Glutathione Peroxidase 4 (GPX4) (AID 1845192). The note with it: outcome: dose series up to 50 µM unless noted. Put shortly:
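GR-coupled readout: 100 nM GR, 1 mM GSH, 0.5 mM NADPH; NADPH fluorescence (ex 340/em 450 nm) read at t=0 and after 15 min RT. GPX4 200 nM, preincubated 30 min with compound; substrate 0.5 mM CHP.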

Test [13] can be described thus: qHTS drug screen for cell cycle checkpoint inhibitors in PARPi-resistant BRCA-mutant ovarian cancer cell lines. (AID 1963452; calls by dose curve; note: potency is the fitted concentration of half-maximal effect). The following applies: PEO1/OlaR viability, CellTiter-Glo luminescence, 96 h; for Z-AUC: stronger effect = lower value. Put shortly: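 PEO1, PEO4 and PEO1/OlaR ovarian cancer cells, 600 per well, exposed 96 h at 37C to a dilution series. Viability read by CellTiter-Glo luminescence, normalized to DMSO and empty wells; activity summarized as Z-AUC.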

The nature of test [14]: qHTS assay to identify inhibitors of the type 1 interferon - major histocompatibility complex class I in skeletal muscle: Counter screen cell viability and HiBit confirmation (AID 1347412). Note: potency is the fitted concentration of half-maximal effect; nearly all actives have a fitted effect of over 60% in size. The note with it: iHSKM muscle cells + IFN-b, HiBiT or CellTiter-Glo, 24 h; HiBiT. Put shortly: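 Myoblasts (C25cl48, HLA-B HiBiT) seeded in medium without dexamethasone, IFN-b 4 ng/ml added except unstimulated columns; 1 hr later compounds pinned (12-pt 1:3, top 46 uM final). Incubated 24 hrs, lysed 10 min, luminescence measured.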

Test [15] deals with Cytochrome P450 3A4 (Homo sapiens) (UniProt P08684). The experiment in a line: qHTS Assay for Inhibitors and Substrates of Cytochrome P450 3A4 (AID 884). Note: % is set by controls: 0 for no effect and ±100 for the full control effect; nearly all actives have a fitted effect of over 50% in size. Put shortly: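 20 nM human CYP3A4 with 25 uM Luciferin-PPXE (at KM) in 200 mM KPO4, preincubated 10 min with compound; NADPH regeneration started a 60 min RT reaction. Luciferin detected by luminescence, normalized to 57 uM ketoconazole as full inhibition.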
Chain of Cytochrome P450 3A4 (Homo sapiens) (P08684 whole entry, looked up): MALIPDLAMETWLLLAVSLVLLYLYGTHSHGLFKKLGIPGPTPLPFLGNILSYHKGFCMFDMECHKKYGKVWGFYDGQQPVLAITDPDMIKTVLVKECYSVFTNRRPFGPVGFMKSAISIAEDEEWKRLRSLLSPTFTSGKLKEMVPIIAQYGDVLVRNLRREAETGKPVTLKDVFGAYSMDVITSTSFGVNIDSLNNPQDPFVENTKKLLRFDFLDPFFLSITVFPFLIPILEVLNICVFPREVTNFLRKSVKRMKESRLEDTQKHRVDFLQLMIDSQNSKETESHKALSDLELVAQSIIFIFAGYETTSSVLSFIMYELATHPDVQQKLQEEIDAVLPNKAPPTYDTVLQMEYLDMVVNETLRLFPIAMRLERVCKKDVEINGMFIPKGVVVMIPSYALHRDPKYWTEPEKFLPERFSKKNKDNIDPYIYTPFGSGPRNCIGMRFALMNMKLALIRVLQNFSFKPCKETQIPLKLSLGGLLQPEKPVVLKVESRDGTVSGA

Test [16] can be described thus: Confirmation and Secondary Assay for Modulators of Hemoglobin Beta Chain Splicing at IVS2 654 locus (AID 910).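 Note: per-well total GFP intensity by laser scanning cytometry after 2-day treatment; % of control where 0% means no effect.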 Put shortly:
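HeLa cells stably carrying EGFP interrupted by mutant beta-globin IVS2-654 intron (CMV-driven) were treated with compound for 2 days at 37C; corrected splicing was scored as total peak GFP intensity per well (488 nm excitation, 500-520 nm emission).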

Test [17] can be described thus: Confirmation and Secondary Assay for Modulators of Hemoglobin Beta Chain Splicing at IVS2 705 locus (AID 930).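 Note: HeLa cells stably expressing the EGFP-705 splicing reporter; % of control where 0% means no effect.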 Put shortly:
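Restored EGFP fluorescence after 2-day compound exposure reports splicing correction in IVS2-705 EGFP reporter HeLa cells; positive control was 500 nM splice-blocking PNA oligo. Signal measured as well total peak GFP intensity (488 nm excitation).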

Test [18] deals with Ubiquitin carboxyl-terminal hydrolase 1 (Homo sapiens) (UniProt O94782). Put plainly: Inhibitors of USP1/UAF1: Pilot qHTS (AID 504865).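 Note: rhodamine fluorescence freed from ubiquitin-rhodamine substrate followed over time; top concentration of the series differs between compounds; % is set by controls: 0 for no effect and ±100 for the full control effect; nearly all actives have a fitted effect of over 35% in size.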 Put shortly: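 Kinetic fluorescence assay: 1nM USP1/UAF1, 15 min compound preincubation, then 150nM Ub-Rho; 480/540 nm.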
Chain of Ubiquitin carboxyl-terminal hydrolase 1 (Homo sapiens) (O94782 whole entry, looked up): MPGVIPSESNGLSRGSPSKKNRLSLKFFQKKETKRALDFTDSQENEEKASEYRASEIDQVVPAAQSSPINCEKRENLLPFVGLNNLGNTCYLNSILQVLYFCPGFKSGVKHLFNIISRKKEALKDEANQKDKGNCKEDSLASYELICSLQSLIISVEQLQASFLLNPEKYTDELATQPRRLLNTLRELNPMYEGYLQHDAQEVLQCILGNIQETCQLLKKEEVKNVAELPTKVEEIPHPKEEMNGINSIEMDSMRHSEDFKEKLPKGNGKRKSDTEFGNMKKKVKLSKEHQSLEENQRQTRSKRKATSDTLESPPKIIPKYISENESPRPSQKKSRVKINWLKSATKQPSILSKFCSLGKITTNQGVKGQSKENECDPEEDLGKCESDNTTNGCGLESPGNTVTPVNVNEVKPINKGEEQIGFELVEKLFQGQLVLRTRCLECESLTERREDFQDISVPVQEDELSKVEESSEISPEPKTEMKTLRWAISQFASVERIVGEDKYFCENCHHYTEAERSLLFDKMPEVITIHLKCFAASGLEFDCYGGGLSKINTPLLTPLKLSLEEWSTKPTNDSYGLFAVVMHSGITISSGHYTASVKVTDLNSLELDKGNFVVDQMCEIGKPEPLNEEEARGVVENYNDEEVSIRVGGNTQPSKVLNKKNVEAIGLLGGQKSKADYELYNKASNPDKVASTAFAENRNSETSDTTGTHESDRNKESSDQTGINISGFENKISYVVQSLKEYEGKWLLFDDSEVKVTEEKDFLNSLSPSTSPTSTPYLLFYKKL
Test [19] deals with Catechol O-methyltransferase (Homo sapiens) (UniProt P21964). Put plainly: Confirmatory Screen for Target Class Profiling of Small Molecule Inhibitors of Methyltransferases (AID 1745852; calls by dose curve; note: potency is the fitted concentration of half-maximal effect). The note with it: MTase-Glo luminescence, SAH detection, recombinant enzyme; measured here: COMT max response; stronger effect = lower value.
Chain of Catechol O-methyltransferase (Homo sapiens) (P21964 whole entry, looked up): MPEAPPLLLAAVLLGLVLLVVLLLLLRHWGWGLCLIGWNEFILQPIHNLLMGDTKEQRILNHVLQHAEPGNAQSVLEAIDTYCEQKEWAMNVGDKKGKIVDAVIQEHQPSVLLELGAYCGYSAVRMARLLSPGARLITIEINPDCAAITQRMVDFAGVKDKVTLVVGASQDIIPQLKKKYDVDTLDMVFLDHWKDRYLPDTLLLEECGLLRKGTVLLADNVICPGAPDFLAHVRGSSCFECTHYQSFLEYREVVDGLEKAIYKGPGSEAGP
Test [20] has as its target Guanidinoacetate N-methyltransferase (Homo sapiens) (UniProt Q14353). Described as above. The following applies: activity change, negative = inhibition: at 57.3 µM (top of the series) unless noted.
The target of test [21] is Nicotinamide N-methyltransferase (Homo sapiens) (UniProt P40261). The description is as above. The note with it: MTase-Glo luminescence, SAH detection, recombinant enzyme; measured here: NNMT max response; stronger effect = lower value.
Chain of Nicotinamide N-methyltransferase (Homo sapiens) (P40261 whole entry, looked up): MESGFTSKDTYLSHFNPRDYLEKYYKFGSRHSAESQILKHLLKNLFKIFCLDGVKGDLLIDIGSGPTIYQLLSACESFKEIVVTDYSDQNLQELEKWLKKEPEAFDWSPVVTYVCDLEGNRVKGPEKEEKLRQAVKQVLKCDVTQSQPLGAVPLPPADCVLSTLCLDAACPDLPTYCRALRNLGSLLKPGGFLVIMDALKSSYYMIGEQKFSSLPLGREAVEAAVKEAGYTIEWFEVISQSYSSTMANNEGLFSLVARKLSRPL
Test [22] concerns the target Phenylethanolamine N-methyltransferase (Homo sapiens) (UniProt P11086). The description is as above. The following applies: MTase-Glo luminescence, SAH detection, recombinant enzyme; measured here: PNMT max response; stronger effect = lower value.

“And” between values parts separate entries of the source, which are not always exact repeats. Equal values may be shown once. Records with an inconclusive call do not appear. The source made the active and inactive calls. Unless noted, calls come from the whole dose curve; as a rule, active = well fitted curve in the direction sought with a large enough effect; inconclusive = small, poorly fitted or top-dose-only effect, or another doubt; inactive = no such curve, though single readings can be large; an effect the other way counts as inactive or inconclusive.

Chain of Glutathione peroxidase 1 (Homo sapiens) (P07203 whole entry, looked up): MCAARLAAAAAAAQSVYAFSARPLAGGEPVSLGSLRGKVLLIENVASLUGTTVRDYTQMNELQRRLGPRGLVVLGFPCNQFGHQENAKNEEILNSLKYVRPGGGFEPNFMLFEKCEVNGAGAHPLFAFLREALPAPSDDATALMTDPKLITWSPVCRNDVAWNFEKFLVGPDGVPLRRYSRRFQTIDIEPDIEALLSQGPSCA
Chain of N-terminal Xaa-Pro-Lys N-methyltransferase 1 (Homo sapiens) (Q9BV86 whole entry, looked up): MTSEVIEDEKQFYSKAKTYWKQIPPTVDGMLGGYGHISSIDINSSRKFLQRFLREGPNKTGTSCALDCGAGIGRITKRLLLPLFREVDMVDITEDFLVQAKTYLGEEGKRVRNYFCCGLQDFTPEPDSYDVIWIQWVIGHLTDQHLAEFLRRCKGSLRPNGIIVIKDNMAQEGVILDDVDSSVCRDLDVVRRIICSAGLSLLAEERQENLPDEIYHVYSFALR
Chain of Phospholipid hydroperoxide glutathione peroxidase GPX4 (Homo sapiens) (P36969 whole entry, looked up): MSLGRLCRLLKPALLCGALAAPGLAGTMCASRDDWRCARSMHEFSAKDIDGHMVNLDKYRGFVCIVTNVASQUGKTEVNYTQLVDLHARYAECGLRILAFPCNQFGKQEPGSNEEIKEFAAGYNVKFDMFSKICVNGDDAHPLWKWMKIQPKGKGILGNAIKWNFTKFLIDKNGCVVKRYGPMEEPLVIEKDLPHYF
Chain of Phenylethanolamine N-methyltransferase (Homo sapiens) (P11086 whole entry, looked up): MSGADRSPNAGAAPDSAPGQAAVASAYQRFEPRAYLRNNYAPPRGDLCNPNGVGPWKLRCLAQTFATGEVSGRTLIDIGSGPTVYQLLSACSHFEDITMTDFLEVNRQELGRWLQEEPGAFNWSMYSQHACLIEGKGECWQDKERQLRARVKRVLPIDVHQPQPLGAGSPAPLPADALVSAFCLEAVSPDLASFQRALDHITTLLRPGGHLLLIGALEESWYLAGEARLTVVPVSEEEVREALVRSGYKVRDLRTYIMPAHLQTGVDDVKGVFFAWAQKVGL

`N#C/C(=C(\N)Sc1ccc(N)cc1)c1ccccc1C(F)(F)F`: the Potency entry in [1] and in test [2] was “inactive” in each case.

With `C=C1C(=O)O[C@H]2[C@H]1CC/C(C)=C\CC[C@@]1(C)O[C@@H]21`, the Potency entry in [3] is “inactive”. In addition, the Potency in the test with astro is 20 µM (active).

As for `Cn1cc(C2=C(c3cn(CCCSC(=N)N)c4ccccc34)C(=O)NC2=O)c2ccccc21`, the Potency result in [4], in [2], in [5] and in test [6] was “inactive” in each case. The Potency is 5.17 µM (active) in [1], 6.02 µM (active) in [7], 1.46 µM (active) in test [8] and 1.64 µM (active) in [9].

`O=C1NC(=O)/C(=C/c2ccc3nccc(-c4ccncc4)c3c2)S1`: the Potency is 1.64 µM (active) in test [1]; 3.66 µM (active) in [2]; 0.829 µM (active) in [10]; 920 nM (active) and 332 nM (active) in test [8]; 1.95 µM (active) in test [13]; 4.97 µM (active) in test [14]. Also, the Potency entry in test [11] and in test [12] was “inactive” each time. Further, the Z-AUC in test [13] (measured here: PEO1 parental Z-AUC) was -1.47; in [13] (measured here: PEO4 Z-AUC) it was -1.84.

`COc1c(Nc2ncc(Cl)c(N[C@H]3[C@H](C(N)=O)[C@@H]4C=C[C@@H]3C4)n2)ccc2c1CCC(N1CCOCC1)CC2` (some centres undefined): the Potency is 6.51 µM (active) in test [1], 4.11 µM (active) in test [2], 1.05 µM (active) in [8] and 3.32 µM (active) in test [9]. For the same compound, the Potency entry in test [10] is “inactive”.

For the compound `CC[C@@]1(O)C[C@H](O[C@H]2C[C@H](N(C)C)[C@H](O[C@H]3C[C@H](O)[C@H](O[C@H]4CCC(=O)[C@H](C)O4)[C@H](C)O3)[C@H](C)O2)c2c(cc3c(c2O)C(=O)c2c(O)cccc2C3=O)[C@H]1C(=O)OC`, the Potency in the test with astro is 0.447 µM (active).

With `Nc1ncnc2c1c(I)cn2C1OC(CO)C(O)C1O` (centres undefined), the Potency entry in test [15], in test [18], in test [5], in test [6] and in test [11] was “inactive” throughout. Besides, the outcome in test [16] and in [17] was “inactive” throughout. Besides, the Potency in test [1] was 3.26 µM (active); in test [2], 2.31 µM (active); in test [7] it was 0.851 µM (active); in test [8] it was 1.84 µM (active); in test [9] it was 1.03 µM (active); in test [20], 12.1 µM (active). Also, the activity in [19] was -96.2%; in [21], -88.4%; in test [22], -97.6%.

(Values after PubChem BioAssay (NCATS).)
